{"source": "PubChem BioAssay (Tox21)", "key": {"[1]": {"assay": "Human pregnane X receptor (PXR) small molecule agonists, qHTS cell viability counter screen (AID 1346977); also: nearly all actives have a fitted effect of over 50% in size", "outline": "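PXR-Luc HepG2 cells (2,000/well, 5% charcoal-stripped FBS) preincubated 5 hr, then exposed to compounds 24 hr at 37 C. Viability read in the same wells by CellTiter-Fluor fluorescence, reagent added at 23 hr, 1 hr incubation.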"}, "[2]": {"assay": "Caspase-3/7 induction in HepG2 cells by small molecules, qHTS assay (AID 1346978); also: nearly all actives have a fitted effect of over 15% in size", "outline": "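Wild-type HepG2 cells (2,000/well) were settled 5 h at 37 C, 5% CO2, then exposed to compounds in DMSO for 17 h. Caspase-3/7 activity was read by luminescence 30 min after adding Caspase-Glo 3/7 reagent at room temperature.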"}, "[3]": {"assay": "Caspase-3/7 induction in CHO-K1 cells by small molecules, qHTS cell viability counter screen (AID 1346979); also: nearly all actives have a fitted effect of over 35% in size", "outline": "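Wild-type CHO-K1 cells (1,500/well) treated with compound after 5 h plating; after 16 h at 37C, viability read as CellTiter-Fluor fluorescence following 1 h reagent incubation, in the same wells as the caspase read.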"}, "[4]": {"assay": "Caspase-3/7 induction in CHO-K1 cells by small molecules, qHTS assay (AID 1346980); also: nearly all actives have a fitted effect of over 15% in size", "outline": "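Wild-type cells were seeded at 1,500 per well and settled 5 hr at 37 C, 5% CO2, then exposed to DMSO-dissolved compounds for 17 hr. Caspase-Glo 3/7 reagent was added, and luminescence was read after 30min at room temperature.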"}, "[5]": {"assay": "Caspase-3/7 induction in HepG2 cells by small molecules, qHTS cell viability counter screen (AID 1346981); also: series mostly up to about 92 µM; nearly all actives have a fitted effect of over 30% in size", "outline": "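CellTiter-Fluor fluorescence measured viability in the same wells used for Caspase-Glo 3/7. HepG2 (wild type) at 2,000 cells/well were pre-incubated 5 hr, dosed, and given reagent at 16 hr, with 1 hr further at 37C.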"}, "[6]": {"target": "Nuclear receptor subfamily 1 group I member 2 (Homo sapiens) (UniProt O75469)", "sequence (O75469 whole entry, looked up)": "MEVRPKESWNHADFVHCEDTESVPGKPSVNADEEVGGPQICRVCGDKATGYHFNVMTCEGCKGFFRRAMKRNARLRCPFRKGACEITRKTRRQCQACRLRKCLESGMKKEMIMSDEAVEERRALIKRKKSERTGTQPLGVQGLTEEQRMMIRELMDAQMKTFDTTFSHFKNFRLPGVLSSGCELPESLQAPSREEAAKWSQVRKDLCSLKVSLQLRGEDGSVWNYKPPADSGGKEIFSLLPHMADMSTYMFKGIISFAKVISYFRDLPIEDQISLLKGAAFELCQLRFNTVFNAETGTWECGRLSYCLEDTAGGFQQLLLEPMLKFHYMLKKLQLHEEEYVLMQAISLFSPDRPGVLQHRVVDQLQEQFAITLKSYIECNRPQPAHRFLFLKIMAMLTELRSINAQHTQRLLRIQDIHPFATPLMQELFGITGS", "assay": "Human pregnane X receptor (PXR) small molecule agonists, qHTS assay (AID 1346982); also: nearly all actives have a fitted effect of over 35% in size; also: potency is read from the fitted curve at half-maximal effect", "outline": "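Agonist mode: luminescence from ONE-Glo after 24 h compound exposure at 37C in HepG2 cells carrying hPXR-responsive CYP3A4 luciferase, plated in charcoal-stripped serum medium 5 h beforehand.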"}, "[7]": {"target": "Cytochrome P450 2C19 (Homo sapiens) (UniProt P33261)", "sequence (P33261 whole entry, looked up)": "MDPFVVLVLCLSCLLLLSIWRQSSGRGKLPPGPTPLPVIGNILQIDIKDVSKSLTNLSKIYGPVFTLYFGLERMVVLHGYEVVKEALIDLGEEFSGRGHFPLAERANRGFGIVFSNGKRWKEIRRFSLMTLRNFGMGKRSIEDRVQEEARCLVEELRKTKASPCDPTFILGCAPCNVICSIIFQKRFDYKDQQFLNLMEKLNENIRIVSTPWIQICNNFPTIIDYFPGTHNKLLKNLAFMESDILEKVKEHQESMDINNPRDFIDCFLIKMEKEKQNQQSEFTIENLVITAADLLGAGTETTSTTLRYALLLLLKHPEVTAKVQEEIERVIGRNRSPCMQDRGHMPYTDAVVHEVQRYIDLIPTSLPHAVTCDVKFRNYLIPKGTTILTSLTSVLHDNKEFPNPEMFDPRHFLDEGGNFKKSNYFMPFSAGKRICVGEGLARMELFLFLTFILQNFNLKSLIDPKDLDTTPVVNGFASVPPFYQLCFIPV", "assay": "Cytochrome P450 Family 2 Subfamily C Member 19 (CYP2C19) small molecule antagonists: luciferase reporter qHTS assay (AID 1671197); also: series mostly up to about 120 µM; nearly all actives have a fitted effect of over 65% in size", "outline": "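CYP2C19 P450-Glo, 1536-well qHTS. Cpd + enzyme/proluciferin substrate 10 min RT; + NADPH regen, 37C 1 h; stop with luciferin detection reagent, 20 min RT, luminescence (RLU). Pos ctrl ketoconazole.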"}, "[8]": {"target": "Voltage-gated inwardly rectifying potassium channel KCNH2 (Homo sapiens) (UniProt Q12809)", "sequence (Q12809 whole entry, looked up)": "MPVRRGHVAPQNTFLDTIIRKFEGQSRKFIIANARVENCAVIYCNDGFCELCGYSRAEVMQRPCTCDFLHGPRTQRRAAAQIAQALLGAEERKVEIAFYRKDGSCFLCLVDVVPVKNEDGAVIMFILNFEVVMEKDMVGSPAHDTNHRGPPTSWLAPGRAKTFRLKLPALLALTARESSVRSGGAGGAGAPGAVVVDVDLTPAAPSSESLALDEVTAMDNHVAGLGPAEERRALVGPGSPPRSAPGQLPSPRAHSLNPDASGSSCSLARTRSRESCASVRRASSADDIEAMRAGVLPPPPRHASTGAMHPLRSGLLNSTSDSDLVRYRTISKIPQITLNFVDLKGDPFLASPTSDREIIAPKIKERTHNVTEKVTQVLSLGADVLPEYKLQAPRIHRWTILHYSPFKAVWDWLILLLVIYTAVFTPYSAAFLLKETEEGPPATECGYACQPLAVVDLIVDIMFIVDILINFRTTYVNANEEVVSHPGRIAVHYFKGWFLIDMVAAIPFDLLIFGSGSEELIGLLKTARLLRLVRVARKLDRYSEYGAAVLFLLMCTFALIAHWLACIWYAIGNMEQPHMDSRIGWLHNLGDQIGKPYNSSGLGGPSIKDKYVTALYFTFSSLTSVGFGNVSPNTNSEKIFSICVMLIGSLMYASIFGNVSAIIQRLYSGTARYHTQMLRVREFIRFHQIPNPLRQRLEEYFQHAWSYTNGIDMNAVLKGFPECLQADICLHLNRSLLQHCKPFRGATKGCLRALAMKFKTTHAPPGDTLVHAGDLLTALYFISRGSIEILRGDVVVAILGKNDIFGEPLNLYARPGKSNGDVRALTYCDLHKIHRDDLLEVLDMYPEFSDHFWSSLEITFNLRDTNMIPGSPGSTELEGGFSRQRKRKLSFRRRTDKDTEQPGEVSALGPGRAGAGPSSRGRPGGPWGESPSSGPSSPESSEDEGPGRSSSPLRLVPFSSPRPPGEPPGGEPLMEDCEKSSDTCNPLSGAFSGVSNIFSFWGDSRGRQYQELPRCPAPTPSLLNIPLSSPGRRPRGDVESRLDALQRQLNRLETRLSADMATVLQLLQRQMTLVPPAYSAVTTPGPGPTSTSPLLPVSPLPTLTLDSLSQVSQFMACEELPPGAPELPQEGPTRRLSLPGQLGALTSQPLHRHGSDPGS", "assay": "Human Ether-a-go-go-Related Gene (hERG) channel small molecule antagonists: fluorescence cell-based qHTS assay (AID 1671200); also: series mostly up to about 77 µM; nearly all actives have a fitted effect of over 50% in size", "outline": "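hERG-U2OS cells plated overnight at 37 C, loaded with FluxOR II dye 1 h at RT in dark; after 10 min, thallium stimulus added. Fluorescence (480/540 nm) read kinetically for 2 min at 1 s intervals.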"}, "[9]": {"target": "Cytochrome P450 3A4 (Homo sapiens) (UniProt P08684)", "sequence (P08684 whole entry, looked up)": "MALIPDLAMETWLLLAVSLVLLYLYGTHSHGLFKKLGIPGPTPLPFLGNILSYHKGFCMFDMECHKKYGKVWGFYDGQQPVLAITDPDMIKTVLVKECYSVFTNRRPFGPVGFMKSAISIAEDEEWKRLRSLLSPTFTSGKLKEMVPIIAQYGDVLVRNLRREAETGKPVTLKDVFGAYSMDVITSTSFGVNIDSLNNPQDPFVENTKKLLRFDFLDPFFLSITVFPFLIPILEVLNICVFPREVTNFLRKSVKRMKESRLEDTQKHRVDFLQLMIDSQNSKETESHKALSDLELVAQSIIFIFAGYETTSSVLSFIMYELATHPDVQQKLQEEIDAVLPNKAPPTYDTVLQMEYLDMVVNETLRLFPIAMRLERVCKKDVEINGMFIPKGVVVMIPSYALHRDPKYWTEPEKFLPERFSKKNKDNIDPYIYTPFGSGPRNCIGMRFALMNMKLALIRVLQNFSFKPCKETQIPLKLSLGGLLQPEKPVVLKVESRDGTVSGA", "assay": "Cytochrome P450 Family 3 Subfamily A Member 4 (CYP3A4) small molecule antagonists: luciferase reporter qHTS assay (AID 1671201); also: nearly all actives have a fitted effect of over 50% in size; also: potency is read from the fitted curve at half-maximal effect; as to activity change, negative = inhibition: series mostly up to about 120 µM", "outline": "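P450-Glo CYP3A4 luminescent assay: compounds preincubated 10 min at room temperature with enzyme and proluciferin substrate, NADPH regeneration added, 1 h room-temperature reaction, stopped with luciferin detection reagent; luminescence read after 20 min. Ketoconazole positive control.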"}, "[10]": {"target": "Cytochrome P450 2C9 (Homo sapiens) (UniProt P11712)", "sequence (P11712 whole entry, looked up)": "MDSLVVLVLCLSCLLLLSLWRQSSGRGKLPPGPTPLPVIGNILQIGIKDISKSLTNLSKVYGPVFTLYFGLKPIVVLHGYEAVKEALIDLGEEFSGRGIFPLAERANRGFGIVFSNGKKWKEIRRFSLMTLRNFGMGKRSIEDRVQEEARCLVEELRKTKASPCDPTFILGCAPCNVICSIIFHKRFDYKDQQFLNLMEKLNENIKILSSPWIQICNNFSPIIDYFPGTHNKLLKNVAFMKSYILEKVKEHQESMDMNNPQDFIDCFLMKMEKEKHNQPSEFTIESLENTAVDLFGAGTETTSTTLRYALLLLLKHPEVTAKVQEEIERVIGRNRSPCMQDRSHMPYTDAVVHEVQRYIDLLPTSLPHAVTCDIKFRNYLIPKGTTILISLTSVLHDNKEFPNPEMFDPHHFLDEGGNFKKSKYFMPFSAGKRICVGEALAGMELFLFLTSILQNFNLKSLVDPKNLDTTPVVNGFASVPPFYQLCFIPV", "assay": "Cytochrome P450 Family 2 Subfamily C Member 9 (CYP2C9) small molecule antagonists: luciferase reporter qHTS assay (AID 1671198); also: series mostly up to about 120 µM; nearly all actives have a fitted effect of over 50% in size", "outline": "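CYP2C9 activity was measured with a P450-Glo proluciferin substrate. Enzyme–substrate mix was held with compound for 10 min at room temperature, then NADPH regeneration solution was added for 1 h at 37C. Luciferin product was read as luminescence.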"}, "[11]": {"target": "Cytochrome P450 1A2 (Homo sapiens) (UniProt P05177)", "sequence (P05177 whole entry, looked up)": "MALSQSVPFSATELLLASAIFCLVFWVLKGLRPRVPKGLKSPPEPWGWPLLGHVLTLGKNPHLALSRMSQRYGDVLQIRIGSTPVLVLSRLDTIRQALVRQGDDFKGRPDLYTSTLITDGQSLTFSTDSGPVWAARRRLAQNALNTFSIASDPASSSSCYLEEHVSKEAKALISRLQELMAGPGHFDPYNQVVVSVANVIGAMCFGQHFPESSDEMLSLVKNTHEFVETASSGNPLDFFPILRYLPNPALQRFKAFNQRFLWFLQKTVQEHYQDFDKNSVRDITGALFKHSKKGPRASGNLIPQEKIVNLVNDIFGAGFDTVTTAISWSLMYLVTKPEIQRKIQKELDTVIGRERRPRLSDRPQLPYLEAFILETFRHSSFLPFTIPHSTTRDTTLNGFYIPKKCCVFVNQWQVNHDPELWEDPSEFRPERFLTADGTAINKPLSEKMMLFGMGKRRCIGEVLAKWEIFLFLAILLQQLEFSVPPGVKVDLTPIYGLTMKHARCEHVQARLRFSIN", "assay": "Cytochrome P450 Family 1 Subfamily A Member 2 (CYP1A2) small molecule antagonists: luciferase reporter qHTS assay (AID 1671199)", "outline": "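Luminescence from luciferin formed by CYP1A2 from a proluciferin substrate, read 20 min after detection reagent. Compound was pre-incubated 10 min with enzyme-substrate, and reaction started with NADPH regeneration solution for 1 h at room temperature; furafylline control.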"}}, "note": "Unmarked numbers belong to inactive results. Records with an inconclusive call do not appear. Entries that show only a call come without a potency. The source made the active and inactive calls. Calls follow the shape of the dose curve; as a rule, active = well fitted curve in the direction sought with a large enough effect in the repeat runs; inconclusive = weak or mixed curves; inactive = no such curve, though single readings can be large; an effect the other way counts as inactive or inconclusive."}
{"smiles": "CC(C)(C)c1nnc(NS(=O)(=O)c2ccc(N)cc2)s1", "values": [{"measurement": "Potency", "setting": "[1]", "value": "inactive"}, {"measurement": "Potency", "setting": "[2]", "value": "inactive"}, {"measurement": "Potency", "setting": "[3]", "value": "inactive"}, {"measurement": "outcome", "setting": "[4]", "value": "inactive"}, {"measurement": "Potency", "setting": "[5]", "value": "inactive"}, {"measurement": "Potency", "setting": "[6]", "value": "inactive"}, {"measurement": "Potency", "setting": "[7]", "value": "inactive"}, {"measurement": "Potency", "setting": "[8]", "value": "inactive"}, {"measurement": "Potency", "setting": "[9]", "value": "inactive"}]}
{"smiles": "O=C(O)CCSSCCC(=O)O", "values": [{"measurement": "Potency", "setting": "[1]", "value": "inactive"}, {"measurement": "Potency", "setting": "[2]", "value": "inactive"}, {"measurement": "Potency", "setting": "[3]", "value": "inactive"}, {"measurement": "outcome", "setting": "[4]", "value": "inactive"}, {"measurement": "Potency", "setting": "[5]", "value": "inactive"}, {"measurement": "Potency", "setting": "[7]", "value": "inactive"}, {"measurement": "Potency", "setting": "[10]", "value": "inactive"}, {"measurement": "Potency", "setting": "[8]", "value": "inactive"}, {"measurement": "Potency", "setting": "[9]", "value": "inactive"}]}
{"smiles": "CN1CCN(CC(=O)N2c3ccccc3C(=O)Nc3cccnc32)CC1", "values": [{"measurement": "activity change, negative = cytotoxicity", "setting": "[1]", "value": "5.67% [at 8.39 µM]"}, {"measurement": "caspase activation", "setting": "[2]", "value": "-1.35% [at 8.39 µM]"}, {"measurement": "activity change, negative = cytotoxicity", "setting": "[3]", "value": "7.7% [at 8.39 µM]"}, {"measurement": "caspase-3/7 activation", "setting": "[4]", "value": "0.448% [at 8.39 µM]"}, {"measurement": "activity change, negative = cytotoxicity", "setting": "[5]", "value": "-1.47% [at 8.39 µM]"}, {"measurement": "activation", "setting": "[6]", "value": "-11.1% [at 8.39 µM]"}, {"measurement": "activity change, negative = inhibition", "setting": "[7]", "value": "8.9% [at 10.5 µM]"}, {"measurement": "activity change, negative = inhibition", "setting": "[10]", "value": "2.89% [at 10.5 µM]"}, {"measurement": "activity change, negative = inhibition", "setting": "[11]", "value": "13.2% [at 10.5 µM]"}, {"measurement": "activity change, negative = inhibition", "setting": "[8]", "value": "-0.112% [at 6.97 µM]"}, {"measurement": "activity change, negative = inhibition", "setting": "[9]", "value": "4.83% [at 10.5 µM]"}]}
{"smiles": "CCCC/C=C/C=C\\C=O", "values": [{"measurement": "Potency", "setting": "[1]", "value": "inactive"}, {"measurement": "Potency", "setting": "[2]", "value": "inactive"}, {"measurement": "Potency", "setting": "[3]", "value": "inactive"}, {"measurement": "outcome", "setting": "[4]", "value": "inactive"}, {"measurement": "Potency", "setting": "[5]", "value": "inactive"}, {"measurement": "Potency", "setting": "[6]", "value": "24.3 µM (active)"}, {"measurement": "Potency", "setting": "[10]", "value": "inactive"}, {"measurement": "Potency", "setting": "[8]", "value": "inactive"}, {"measurement": "Potency", "setting": "[9]", "value": "39.9 µM (active)"}]}
{"smiles": "CC(C)CCCC(C)(C)O", "values": [{"measurement": "Potency", "setting": "[1]", "value": "inactive"}, {"measurement": "Potency", "setting": "[2]", "value": "inactive"}, {"measurement": "Potency", "setting": "[3]", "value": "inactive"}, {"measurement": "outcome", "setting": "[4]", "value": "inactive"}, {"measurement": "Potency", "setting": "[5]", "value": "inactive"}, {"measurement": "Potency", "setting": "[7]", "value": "inactive"}, {"measurement": "Potency", "setting": "[10]", "value": "inactive"}, {"measurement": "Potency", "setting": "[11]", "value": "inactive"}, {"measurement": "Potency", "setting": "[8]", "value": "inactive"}, {"measurement": "Potency", "setting": "[9]", "value": "inactive"}]}
